# Source: PubChem
# GLP1R cytotox: cytotoxic in the GLP-1 receptor inverse agonist counter-screen | HEK293 cAMP-luciferase reporter cells, luminescence, 24 h | Potency, µM (titrated, usually from 38.3 µM), for the others: at the top dose activity change, negative = inhibition, hits mostly inhibitors | hit rate 0.13% among 410,000;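 note: loss of luciferase light is scored as toxicity; % is set by controls: 0 for no effect and ±100 for the full control effect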
#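 Step one: seed cells (200 cells/uL, DMEM with 10% Nu serum, 1% pen-strep). Step two: 12-hour incubation at 37 deg C. Step three: pin 23 nL compound, incubate 24 hr. Step four: add luciferase reagent, read luminescence 12 min later.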
# EPAC1 agonist: agonists of human EPAC1; O95398; EPAC1 agonist qHTS, biochemical assay; response scale: 100% = response to 6.5 mM cAMP; Potency, µM (titrated, usually from 154 µM), inactives show top-dose activation, hits mostly activators; hit rate 0.073% among 360,000; AID 720707; note: nearly all actives have a fitted effect of over 60% in size
# Target sequence (O95398 whole entry, looked up): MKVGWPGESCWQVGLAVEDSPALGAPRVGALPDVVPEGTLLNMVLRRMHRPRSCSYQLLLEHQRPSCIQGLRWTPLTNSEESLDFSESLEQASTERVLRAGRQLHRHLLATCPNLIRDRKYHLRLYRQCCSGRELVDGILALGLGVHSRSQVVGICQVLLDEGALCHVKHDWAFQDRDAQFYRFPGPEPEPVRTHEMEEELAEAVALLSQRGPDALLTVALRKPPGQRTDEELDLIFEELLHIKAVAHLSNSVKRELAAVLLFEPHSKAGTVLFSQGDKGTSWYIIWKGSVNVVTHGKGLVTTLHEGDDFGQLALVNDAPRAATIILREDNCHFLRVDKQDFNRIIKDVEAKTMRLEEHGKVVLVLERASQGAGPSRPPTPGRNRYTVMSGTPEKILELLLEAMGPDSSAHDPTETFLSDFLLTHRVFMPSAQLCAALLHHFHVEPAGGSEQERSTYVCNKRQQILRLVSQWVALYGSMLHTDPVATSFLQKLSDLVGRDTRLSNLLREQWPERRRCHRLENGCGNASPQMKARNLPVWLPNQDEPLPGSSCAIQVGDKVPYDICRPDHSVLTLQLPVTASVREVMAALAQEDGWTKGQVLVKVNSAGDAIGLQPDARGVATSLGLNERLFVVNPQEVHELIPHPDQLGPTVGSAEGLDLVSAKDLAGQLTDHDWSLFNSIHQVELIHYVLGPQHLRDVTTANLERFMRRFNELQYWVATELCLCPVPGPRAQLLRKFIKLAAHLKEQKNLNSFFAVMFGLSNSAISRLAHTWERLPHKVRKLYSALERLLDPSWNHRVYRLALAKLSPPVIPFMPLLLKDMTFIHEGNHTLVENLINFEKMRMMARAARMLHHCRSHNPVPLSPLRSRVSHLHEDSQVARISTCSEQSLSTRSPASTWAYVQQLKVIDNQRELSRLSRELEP
#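 Fluorescent GDP-exchange assay: 100 nM EPAC1 with 250 nM Rap1B preloaded with BODIPY-GDP and 50 uM GDP; compounds tested as concentration series, 5 min at room temperature, then read every 5 min for 30 min (ex 480/em 540 nm); normalized to 6.5 mM cAMP.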
# EPAC2 agonist: EPAC2 (human) agonism; Q8WZA2; EPAC2 activation, biochemical qHTS; response scale: 100% = 6.5 mM cAMP response; Potency, µM (titrated, usually from 154 µM), for the others: top-dose activation, hits mostly activators; hit rate 0.079% among 360,000; note: nearly all actives have a fitted effect of over 50% in size
#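 Fluorescence exchange assay: 100 nM EPAC2 with 250 nM RAP1B-BODIPY-GDP and 50 uM GDP; compounds tested as a concentration-titration series (qHTS). Loss of Rap1-bound BODIPY-GDP fluorescence read at 480/540 nm; data normalized to 6.5 mM cAMP.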
# USP1-UAF1 inh: USP1/UAF1 (human) deubiquitinase inhibition; O94782; recombinant USP1/UAF1, Ub-Rhodamine cleavage fluorescence; Potency, µM (series often up to 57.1 µM), without a hit: top-dose activity change, negative = inhibition, actives largely listed as inhibitors; hit rate 0.23% among 390,000; AID 743255; note: % is set by controls: 0 for no effect and ±100 for the full control effect; nearly all actives have a fitted effect of over 60% in size
#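 High-throughput fluorogenic screen: 1nM USP1/UAF1 complex, Ub-Rho substrate 150nM final, 50mM HEPES pH 7.8 with 0.5mM EDTA, 0.1 mg/ml BSA, 1mM TCEP and 0.01% Tween-20.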
# EPAC1 antagonist: antagonists of human EPAC1. O95398. EPAC1 GEF assay, Rap1b-BODIPY-GDP exchange fluorescence. Potency, µM (highest dose often 115 µM), inactives show top-dose activity change, negative = inhibition, hits mostly inhibitors. hit rate 0.14% among 360,000;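 note: plate controls were vehicle for no effect and positive control for full effect; nearly all actives have a fitted effect of over 50% in size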
# EPAC2 antag: antagonists of human EPAC2 | hit rate 0.18% among 360,000 | Potency, µM (series often up to 114 µM), for inactives: at the top dose activity, negative = inhibition, usual class: inhibitors | EPAC2 GEF exchange of Rap1B-BODIPY-GDP, fluorescence | AID 720708 | Q8WZA2; note: % is set by controls: 0 for no effect and ±100 for the full control effect; nearly all actives have a fitted effect of over 45% in size
# Numbers without * were called inactive; ? = inconclusive; · = no result shown; [ ] = dose if it differs, or a comment. Sampled rows, rich in hits. Any-hit rate of the full collection: about 0.55%. Calls come from the whole dose curve; as a rule, active = well fitted curve in the direction sought with a large enough effect; inconclusive = small, poorly fitted or top-dose-only effect, or another doubt; inactive = no such curve, though single readings can be large; an effect the other way counts as inactive or inconclusive. Potency is the fitted concentration of half-maximal effect.
SMILES,GLP1R cytotox,EPAC1 agonist,EPAC2 agonist,USP1-UAF1 inh,EPAC1 antagonist,EPAC2 antag
Cc1ccc(S(=O)(=O)/N=C2\C=C(Nc3cccc(C(=O)O)c3)C(=O)c3ccccc32)c(C)c1,?,-13.0%,3.4%,10µM*,?,?
CCCN1C(=O)c2cccc3c(N4CCCCC4)ccc(c23)C1=O,86.8%,?,100µM*,-20.9%,7.8%,34.2%
Cc1cc(C(=O)Nc2ccon2)c(C)o1,-15.9%,-7.5%,2.8%,-4.8%,50.1µM*,8.4%
Cn1c(=O)c2c(nc(Oc3ccccc3Cl)n2C)n(C)c1=O,-7.2%,-13.8%,6.6%,-11.0%,-17.8%,-10.6%
CCCCCCOc1ccc(/C=C/C(=O)Nc2sc3c(c2C(=O)OC)CCC3)cc1OC,?,·,·,-7.3%,·,·
COc1ccccc1/C=C1\SC(=S)N(NS(=O)(=O)c2ccc(C)cc2)C1=O,-11.6%,-4.2%,8.4%,-25.0%,79.4µM*,?
O=C(COc1cccc(OC(F)F)c1)Nc1ccc(SC(F)F)cc1,3.0%,12.8%,-19.7%,-10.5%,-3.0%,25.1µM*
O=C(Nc1ccc(-c2nc3ccc(NC(=O)c4cccs4)cc3[nH]2)cc1)c1cccs1,5.6%,11.4%,?,?,?,50.1µM*
CCN1CCN(c2ccc(NC(=O)c3ccc([N+](=O)[O-])o3)cc2Cl)CC1,5.62µM*,1.3%,13.9%,-5.7%,-22.4%,-7.6%
Cc1ccc(C(=O)N/C(=C\c2ccc(-c3ccccc3[N+](=O)[O-])o2)C(=O)NCCN(C)C)cc1,-12.9%,6.4%,1.6%,?,-6.3%,-0.3%
Cc1ccc(Nc2c(-c3ccc(N4CCOCC4)cc3)nc3c(C)cccn23)cc1,9.2%,·,·,-0.8%,·,·
Cc1cccc(N2CCN(C(=O)CCc3nnc4n(CC(C)C)c(=O)c5ccccc5n34)CC2)c1C,-1.1%,·,·,?,·,·
COc1ccc(C(=O)c2ccccc2)c2c(O)ccc(C(=O)c3ccccc3)c12,-6.8%,-14.1%,6.31µM*,-7.4%,-1.0%,5.1%
O=C(CSc1nc2ccccc2n1Cc1ccccc1Cl)NCc1ccccc1,-21.0%,·,·,-19.4%,·,·
N#Cc1sc2nc(-c3ccccc3)cc(-c3ccco3)c2c1N,27.6%,-5.3%,-4.6%,3.98µM*,35.5µM*,-1.5%
COC(=O)CCC(=O)OC1(C)C(=O)C2=CN(Cc3ccc(OC)cc3)C(c3ccc(OC)cc3)=CC2=C(Br)C1=O (centres undefined),-15.4%,9.0%,-1.9%,-22.3%,2.9%,-5.5%
COC(=O)CCC(=O)OC1(C)C(=O)C2=CN(CC3CC3)C(c3ccc(OC)cc3)=CC2=C(Br)C1=O (centres undefined),-5.3%,-0.8%,2.9%,31.6µM*,13.9%,10.8%
CC(C)c1ccc2c(c1)-c1ccccc1S(=O)(=O)N2CC(=O)N1CCCCC1,-6.9%,·,·,-19.0%,·,·
COc1ccc(C(=O)c2ccc(Cl)cc2)c2ccccc12,-10.2%,12.0%,9.7%,-3.1%,-9.9%,?
O=C(NCC(c1ccco1)N1CCCCC1)c1cccc(NS(=O)(=O)c2ccc(Br)cc2)c1 (centres undefined),2.4%,126µM*,4.8%,-13.4%,?,-11.0%
CCC(=C(c1ccc(OC)cc1)c1ccc(OC)cc1)c1cn(CC(O)CN(CCO)CCO)c2ccccc12 (centres undefined),?,2.2%,3.0%,-21.0%,-5.9%,14.1µM*
Cc1cc(C)c2oc(-c3ccc(Cl)c(NC(=O)c4cccs4)c3)nc2c1,4.3%,·,·,-13.4%,·,·
Cc1nc2ccccc2n2c(O)c(CC(=O)O)cc12,39.9%,?,112µM*,?,25.8%,46.0%
